These results are taken from PubChem BioAssay AID485284 (NMMLSC, 2010).

Potency and affinity values are given separately.

A short description of the test: loss of vesicle association with mouse CD8+ T cells – mouse 2C CD8+ T cells, flow cytometry, dose response (AID 485284).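 Further: drosophila derived vesicles carrying Ld MHC with QL9 peptide plus B7-1 and ICAM-1; vesicle binding seen as anti-B7-1 PE fluorescence on CD8 gated cells.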 The following applies: 2C mouse CD8+ T cell-exosome binding; at 45 µM (top of the series).
On to `Cc1cccc(OCC(=O)Nc2ccccc2C(=O)N2CCOCC2)c1`, for which the binding remaining, % of control stood at 161%.
Then `O=C(NNS(=O)(=O)c1ccc2ccccc2c1)c1cccs1`, with 42.6%; and `CCOc1ccc(Cl)cc1/C=N/NC(=O)c1ccccc1`, with 35.5%; and `O=C(Nn1cnc2ccccc2c1=O)C1CCCCC1`, with 106%.
For the compound `COc1ccc(NC(=O)C2CCC(C(C)(C)C)CC2)cc1S(=O)(=O)N1CCCCC1` (stereo not drawn), the binding remaining, % of control was determined as 97.1%.
Regarding `COc1ccc(NC(=O)[C@H](C)NC(=O)C2CCN(S(=O)(=O)c3ccc(C)cc3)CC2)cc1`, the binding remaining, % of control was found to be 108%.
Then `CCOC(=O)c1cc2occc2n1CC(=O)NC1CCC(C)CC1` (stereo not drawn), with 77%; and `COc1ccc([C@H]2CC(=O)C=C(c3ccc4c5c(cccc35)CC4)C2)cc1`, with 119%.
Then `O=C(CCC(=O)N1CCOCC1)NCc1cccc(C(F)(F)F)c1`, with 64.2%; and `CCOC(=O)N1CCN(C(=O)c2ccc(CS(=O)Cc3ccc(C)cc3)o2)CC1` (stereo not drawn), with 44.7%.
Then `CCc1noc(C)c1C(=O)OC(C)C(=O)Nc1ccc2c(c1)OCO2` (stereo not drawn), with 171%; and `CCC1(c2ccccc2)NC(=O)N(CC(=O)Nc2cc(Cl)ccc2N2CCN(C)CC2)C1=O` (stereo not drawn), with 124%; and `O=C(Nc1ccccc1F)C1CCCN(S(=O)(=O)c2cccc3cccnc23)C1` (stereo not drawn), with 105%.
Consider `COc1ccc(-c2cc(=O)c3cc(O)ccc3o2)cc1`, for which the binding remaining, % of control stood at 110%.
On to `Cc1cc(S(=O)(=O)N2CCN(Cc3ccccc3)CC2)c(C)s1`, for which the binding remaining, % of control came to 94.5%.
Regarding `CCN1CCN(c2ccc(NC(=O)c3cc4ccccc4cc3OC)cc2C)CC1`, the binding remaining, % of control amounted to 128%.
For `O=C(N/N=C/c1cccc(OCc2ccccc2)c1)c1ccc(Br)cc1` the value was 63.5%.
Take `COc1ccc(CNC(=O)c2cccnc2SC)cc1OC`: the binding remaining, % of control was 132%.
